LGR2 antag: inhibitors of bursicon-induced Drosophila LGR2 receptor cAMP signaling | HEK293 LGR2, CRE-luciferase, bursicon-stimulated, 4 h | inhibition, % at 9.99 µM | 380,000 compounds, 0.35% hits;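 active means drop in luminescence signal, shown as inhibition above about 50% in the replicate tests, limit read from the data, passing the limit was not always enough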;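 further: agonist challenge used bursicon conditioned medium at about half maximal strength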
TWEAK-Fn14 inh: inhibitors of TWEAK-Fn14 interaction signaling; 360,000 compounds, 2% hits; AID 1159606; inhibition, % at 10 µM; TWEAK-stimulated Fn14 reporter cells, luciferase luminescence, 8 h; in the data active means inhibition above about 50%
KKLEB cytotox: CF airway cell cytotoxicity counter-screen; KKLEB CF airway cells viability, ATPlite luminescence, overnight; active compounds read low; cells stimulated with P. aeruginosa culture filtrate; activity change (cytotoxicity), % at 5 µM; 360,000 compounds, 0.36% hits;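 active means corrected activity change at or below -50% at 5 µM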
HIF-2a inh: HIF-2a inhibition | 786-0 RCC cells HIF-2a reporter, luciferase luminescence, overnight | inhibition, % at 18.8 µM | 360,000 compounds, 0.72% hits;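 active means inhibition of the luminescence signal of 40% or more relative to plate controls, in a single-dose primary screen at 18.75 µM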
iPSC survival up: enhancers of human iPSC single-cell survival. hiPSC single-cell survival, ATPlite luminescence; 100% = ROCK inhibitor wells, 0% = DMSO. survival enhancement, % at 20 µM. 360,000 compounds, 0.044% hits. AID 602274; in the data active means survival enhancement above about 18%;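 further: cells exposed to compounds for 16 hours before the ATP read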
CF NFkB block: cystic fibrosis NF-kB activation inhibition. KKLEB NF-kB-GFP reporter, PAF-induced, GFP fluorescence overnight. inhibition, % at 5 µM. 360,000 compounds, 0.86% hits;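 active means at least 50% inhibition at 5 µM, scaled per plate between neutral and stimulator controls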;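 further: PAF is a Pseudomonas aeruginosa culture filtrate used as stimulus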
Mdm2-MdmX confirm: confirmation of inhibitors of human Mdm2/MdmX interaction, set 2; 740 compounds, 99% hits; SaOS-2 split-luciferase Mdm2/MdmX complementation, luminescence; AID 504601; inhibition, % at 8 µM; shares compounds with HIF-2a inh;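 active means mean inhibition of the luminescence signal across two replicates at or above 26 percent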
Target sequence (O15151 whole entry, looked up): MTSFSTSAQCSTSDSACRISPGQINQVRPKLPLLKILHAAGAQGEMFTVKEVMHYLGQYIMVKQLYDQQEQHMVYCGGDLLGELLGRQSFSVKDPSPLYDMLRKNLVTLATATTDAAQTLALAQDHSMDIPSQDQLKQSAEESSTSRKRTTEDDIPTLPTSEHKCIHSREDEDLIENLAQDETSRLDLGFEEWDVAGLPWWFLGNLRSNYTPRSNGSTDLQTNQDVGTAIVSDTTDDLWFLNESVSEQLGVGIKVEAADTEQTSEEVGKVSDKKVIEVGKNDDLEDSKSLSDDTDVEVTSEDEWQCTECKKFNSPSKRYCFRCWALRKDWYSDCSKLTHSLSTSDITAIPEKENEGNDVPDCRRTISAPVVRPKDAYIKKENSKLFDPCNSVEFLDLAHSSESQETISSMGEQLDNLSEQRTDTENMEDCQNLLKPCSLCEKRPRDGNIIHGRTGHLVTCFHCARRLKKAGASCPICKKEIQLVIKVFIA
Target sequence (Q00987 whole entry, looked up): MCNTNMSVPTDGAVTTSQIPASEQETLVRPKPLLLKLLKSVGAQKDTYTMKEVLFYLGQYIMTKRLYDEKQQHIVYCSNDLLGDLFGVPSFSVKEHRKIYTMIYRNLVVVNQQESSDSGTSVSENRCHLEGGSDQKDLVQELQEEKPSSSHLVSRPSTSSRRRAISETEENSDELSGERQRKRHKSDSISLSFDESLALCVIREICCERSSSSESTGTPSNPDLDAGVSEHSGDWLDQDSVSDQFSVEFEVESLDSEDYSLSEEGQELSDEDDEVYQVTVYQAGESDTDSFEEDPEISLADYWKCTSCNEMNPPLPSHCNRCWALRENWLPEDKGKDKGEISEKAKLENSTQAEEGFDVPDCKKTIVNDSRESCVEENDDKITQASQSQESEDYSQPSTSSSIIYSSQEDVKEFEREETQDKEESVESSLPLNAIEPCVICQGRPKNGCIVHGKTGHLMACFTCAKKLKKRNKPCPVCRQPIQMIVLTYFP
HIF-2a inh conf: HIF-2a inhibition, single concentration confirmation. 786-0 RCC cells, HIF-2a luciferase reporter luminescence, overnight. inhibition, % at 18.8 µM. shares compounds with HIF-2a inh. 1,800 compounds, 56% hits;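 active means mean inhibition across four replicates of at least 40 percent at the single tested concentration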
HIF-1a cs: counter-screen for HIF-2a inhibitors: HIF-1a inhibition in MiaPaCa-2 cells; shares compounds with HIF-2a inh; MiaPaCa-2 HIF-1a luciferase reporter, desferoxamine, overnight; 1,800 compounds, 72% hits; inhibition, % at 18.8 µM;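 active means mean inhibition of the reporter signal across four replicates at the single tested dose of 50% or more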
Each line names hits and unclear results; the compound was inactive in the other large screens (follow-up assays come after a bar, where shown). In the library only some 2.3% were active in any assay of this set; here they are far more common.

CCN(CC)c1nc(C#N)nc(N(CC)CC)n1	none (no result: LGR2 antag)
CCCNC(=O)N1CC2(CCN(Cc3ccccn3)CC2)c2c(n(C)c3cc(OC)ccc23)[C@@H]1CO	none (no result: TWEAK-Fn14 inh, KKLEB cytotox, HIF-2a inh, iPSC survival up, CF NFkB block)
O=C(c1ccccc1)c1c2c(cc3sc4ccccc4[n+]13)-c1cccc3cccc-2c13	TWEAK-Fn14 inh 60.0, HIF-2a inh 77.5 | HIF-2a inh conf 56.5 | HIF-1a cs 98.2
O=C(O)c1ccc(N/N=C/c2ccc(OC(=O)c3ccccc3Cl)cc2)cc1	LGR2 antag 57.6, TWEAK-Fn14 inh 95.8, HIF-2a inh 81.2 | HIF-2a inh conf 84.2 | HIF-1a cs 79.7
Cc1ccc(CNC(=O)c2ccc([N+](=O)[O-])o2)cc1	none (no result: LGR2 antag)
O=C(NC1CCCCC1)N(Cc1nc2ccccc2c(=O)[nH]1)C1CCCC1	none (no result: LGR2 antag)
C[C@H]1CN([C@@H](C)CO)C(=O)c2cc(NC(=O)CCCCCC(=O)Nc3ccccc3N)ccc2O[C@@H]1CN(C)S(=O)(=O)c1ccccc1	none (no result: TWEAK-Fn14 inh, KKLEB cytotox, HIF-2a inh, iPSC survival up, CF NFkB block)
C/C(=N\OCc1cccc(C(=O)O)c1)c1ccc(Cl)cc1	LGR2 antag 100.3, HIF-2a inh 73.4 | HIF-2a inh conf 79.0 | HIF-1a cs inactive
Oc1cccc(Nc2nc(N3CCOCC3)nc(N3CCOCC3)n2)c1	HIF-2a inh 49 | HIF-2a inh conf inactive | HIF-1a cs 76
COc1ccc(Nc2ncnc3scc(-c4ccc(OC)cc4)c23)cc1	HIF-2a inh 41.7 | HIF-2a inh conf inactive | HIF-1a cs 58.3
C/C=C/c1ccc2c(c1)O[C@@H](CN(C)C(=O)NC(C)C)[C@@H](C)CN([C@@H](C)CO)S2(=O)=O	none (no result: TWEAK-Fn14 inh, KKLEB cytotox, HIF-2a inh, iPSC survival up, CF NFkB block)
Cc1ccccc1NC(=O)c1ccc2c(c1)OCCO2	none (no result: LGR2 antag)
CCOc1ccc(-c2onc(C(F)(F)F)c2-c2cscn2)c(O)c1	none
Cc1ccc2c(c1)c1ccc3c(c1n2C)C(=O)C=CC3=O	HIF-2a inh 79 | Mdm2-MdmX confirm 102
C[C@@H]1CN([C@@H](C)CO)C(=O)c2cc(NC(=O)Nc3cccc4ccccc34)ccc2O[C@H]1CN(C)S(=O)(=O)c1ccc(Cl)cc1	none (no result: TWEAK-Fn14 inh, KKLEB cytotox, HIF-2a inh, iPSC survival up, CF NFkB block)
COc1ccc(/C=C2\SC(=S)N(CCCC(=O)Nc3ccc(C(=O)O)cc3)C2=O)cc1OC	none
O=C(CCCC(=O)N/N=C\c1ccccn1)N/N=C\c1ccccn1	none
O=C(Nc1ccc(-c2nc3cccnc3s2)cc1)C1CCCO1 (stereo not drawn)	LGR2 antag 90.2, TWEAK-Fn14 inh 99.4, HIF-2a inh 58.5 | HIF-2a inh conf 69.2 | HIF-1a cs inactive
C[C@@H]1CN([C@@H](C)CO)C(=O)c2cc(NC(=O)NC3CCCCC3)ccc2O[C@H]1CN(C)C(=O)Nc1cccc2ccccc12	none (no result: TWEAK-Fn14 inh, KKLEB cytotox, HIF-2a inh, iPSC survival up, CF NFkB block)
Cc1ccccc1-c1cnc2c(c1)C(=O)N([C@@H](C)CO)C[C@@H](C)[C@H](CN(C)C(=O)c1ccccc1)O2	none (no result: TWEAK-Fn14 inh, KKLEB cytotox, HIF-2a inh, iPSC survival up, CF NFkB block)
CCCN1C=CC(=C2C(=O)c3ccccc3C2=O)C=C1	TWEAK-Fn14 inh 70.7, KKLEB cytotox -61.0, HIF-2a inh 89.8 (no result: LGR2 antag) | Mdm2-MdmX confirm 99.5
CCN(CC)Cc1c(O)ccc2occ(C(=O)c3ccc(OC)cc3)c12	none (no result: LGR2 antag)
COc1ccc2cc3c(N)nn(C(=O)Cc4c[nH]c5ccccc45)c3nc2c1	LGR2 antag 87.8, TWEAK-Fn14 inh 94.7, HIF-2a inh 50.3, CF NFkB block 85.5 | Mdm2-MdmX confirm 102.5 | HIF-2a inh conf inactive | HIF-1a cs 101.9
C[C@H]1CN([C@@H](C)CO)C(=O)c2cccc(NC(=O)c3ccc(-c4nccs4)cc3)c2O[C@H]1CN(C)C	none (no result: TWEAK-Fn14 inh, KKLEB cytotox, HIF-2a inh, iPSC survival up, CF NFkB block)
O=C(O)c1cccc(CSc2nnc(-c3ccc(Cl)cc3)o2)c1	HIF-2a inh 70.4 | HIF-2a inh conf 80.3 | HIF-1a cs inactive
Cc1c([N+](=O)[O-])cnc(Sc2ccccc2)c1[N+](=O)[O-]	LGR2 antag inconclusive, TWEAK-Fn14 inh 84, HIF-2a inh 50, CF NFkB block 52 | HIF-2a inh conf 48 | HIF-1a cs 84
Cc1ccc(C(=O)C(C(=O)/C=C/c2ccccc2)=C2SCCCS2)cc1	HIF-2a inh 92.9 (no result: LGR2 antag) | Mdm2-MdmX confirm 103.2 | HIF-2a inh conf 86.3 | HIF-1a cs 102.9
O=C1CCCCCCCN1Cc1ccccc1	none
O=[N+]([O-])c1cc(S(=O)(=O)C(F)(F)F)ccc1Sc1nc2ccccc2s1	HIF-2a inh 56 (no result: LGR2 antag) | HIF-2a inh conf inactive | HIF-1a cs 101
CCCC(=O)N(Cc1cc(=O)[nH]c2ccccc12)c1ccc(C)cc1C	none
COc1ccc(-n2c(-c3ccc(Br)cc3)c[n+]3c2CCC3)cc1	none
CC1CC(C)(C)Nc2ccc(OC(=O)c3ccco3)cc21 (stereo not drawn)	TWEAK-Fn14 inh 89, HIF-2a inh 45 (no result: LGR2 antag) | HIF-2a inh conf 62 | HIF-1a cs 71
COc1ccc(C(=O)CN2C(=O)c3ccccc3S2(=O)=O)cc1	LGR2 antag 100.6, TWEAK-Fn14 inh 101.5, HIF-2a inh 88.2 | HIF-2a inh conf 92.3 | HIF-1a cs 92.1
COc1ccc(C=C2C=C(C(C)(C)C)C(=O)C(C(C)(C)C)=C2)cc1OC	HIF-2a inh 82.0 | HIF-2a inh conf 65.3 | HIF-1a cs 103.2
O=C(C[C@@H]1C[C@H]2c3cc(NC(=O)Nc4ccccc4)ccc3O[C@H]2[C@@H](CO)O1)NCC(F)(F)F	none (no result: TWEAK-Fn14 inh, KKLEB cytotox, HIF-2a inh, iPSC survival up, CF NFkB block)
O=C(NCc1ccco1)/C(=C/c1cccc(C(F)(F)F)c1)c1nc2ccccc2[nH]1	HIF-2a inh 41 | HIF-2a inh conf inactive | HIF-1a cs 55
COc1ccc(C)cc1Nc1n[n+](-c2ccccc2)c(-c2c(Cl)cccc2Cl)s1	none (no result: TWEAK-Fn14 inh, KKLEB cytotox, HIF-2a inh, iPSC survival up, CF NFkB block) | Mdm2-MdmX confirm 98
COC(=O)N(C)C[C@@H]1OCc2ccccc2-c2ccccc2C(=O)N([C@@H](C)CO)C[C@H]1C	none (no result: TWEAK-Fn14 inh, KKLEB cytotox, HIF-2a inh, iPSC survival up, CF NFkB block)
O=S(=O)(/C=C/C=C/S(=O)(=O)c1ccccc1)c1ccccc1	TWEAK-Fn14 inh 93, HIF-2a inh 95, CF NFkB block 92 | HIF-2a inh conf 96 | HIF-1a cs 105
CC1C/C(=C/c2ccncc2)C(=O)/C(=C/c2ccncc2)C1 (stereo not drawn)	LGR2 antag 103, TWEAK-Fn14 inh 100, KKLEB cytotox -55, HIF-2a inh 94, iPSC survival up 53, CF NFkB block 82 | Mdm2-MdmX confirm 100
Cc1ccc(NC(=O)C(=Cc2ccc(C(=O)O)cc2)C(=O)Nc2ccc(C)cc2C)c(C)c1	TWEAK-Fn14 inh 70, KKLEB cytotox -58, HIF-2a inh 85 (no result: LGR2 antag) | Mdm2-MdmX confirm 102 | HIF-2a inh conf 92 | HIF-1a cs 104
COc1cc(N2C(=O)C=CC2=O)c(OC)cc1Cl	HIF-2a inh 40.5 | HIF-2a inh conf 80.2 | HIF-1a cs inactive
O=C(CN1CCOCC1)NCC[C@@H]1CC[C@@H](NC(=O)c2ccccc2F)[C@H](CO)O1	none (no result: TWEAK-Fn14 inh, KKLEB cytotox, HIF-2a inh, iPSC survival up, CF NFkB block)

High-throughput results as filed in PubChem BioAssay.
